Our source for the Potency, cell number change and outcome values is PubChem BioAssay AID2685 (National Center for Advancing Translational Sciences (NCATS), 2010).

The whole screen tested about 320,000 compounds, of which about 2,100 (0.66%) were called active. Another 53% or so got no clear call; they are omitted. Calls come from the whole dose curve; as a rule, active = well fitted inhibition curve with a large enough effect in the signal ratio, with a control signal flat (not every such curve was filed as active); inconclusive = small, poorly fitted or top-dose-only effect, or effect the other way, or a change in a side signal; inactive = flat fitted curve, though single readings scatter; the % refers to the signal ratio. Shown is part of a subset that was picked to be rich in actives.
Potency is the fitted concentration of half-maximal effect.

The test is described as follows: qHTS Assay for Lipid Storage Modulators in Drosophila S3 Cells.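 For cell number change: cells counted by Cell Tracker Red CMTPX staining in the red channel.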 As to conditions: BODIPY lipid droplet fluorescence, 18-24 h, cells fed with added oleic acid; cell number change: measured here: cell count max response; series mostly up to 46.1 µM. An outline of the steps:
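Drosophila S3 cells got compounds at several concentrations plus oleic acid (400 uM solution). Laser-scanning cytometry with 488 nm excitation read lipid droplets at 500-530 nm and cells at 575-640 nm. Percent activity was relative to 20 uM Triacsin C.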
On the technique in general: qHTS replaces the single test concentration by a dilution series.
Take `Cc1nc(Cl)sc1C(=O)Nc1cccc(Cl)c1`: the Potency entry was “inactive” and the cell number change is 2.35%.
In the same order, the values of `COc1ccc(NC(=O)C2CCCCN2N)cc1OC` (stereo not given) are “inactive” and -2.19%.
On to `NC(=O)c1ccc(Oc2ccc3c(c2)CCC3)c([N+](=O)[O-])c1`, for which the Potency was 2.91 µM (active) and the cell number change was determined as -16.2%.
Taken in the same sequence, the figures for `COc1ccc(S(=O)(=O)Nc2ccc(NC(C)=O)cc2)cc1` were “inactive” and 29.3%.
In the same order, the values of `COc1ccc(NC(=O)/C(C#N)=C/c2cccnc2)c(OC)c1` are “inactive” and -14.9%.
Consider `C[C@H]1CN=C2N(CCNC(=O)CCC3CCCCC3)[C@H](Cc3ccc(O)cc3)CN21`, for which the Potency entry is “inactive” and the cell number change is -4.68%.
On to `O=C(Cc1csc(NC(=O)Nc2ccc(Cl)cc2)n1)NC1CCCC1`, for which the outcome is “inactive [at 0.0737 µM]”.
For `Cc1c(C)c2ccc(OCC(=O)Nc3ccccn3)c(C)c2oc1=O`, the Potency entry is “inactive” and the cell number change was 15.9%.
For `O=C(NCc1cccc(Cl)c1)C1CCC(=O)N(CCCN2CCCC2=O)C1` (stereo not given), the Potency was 1.84 µM (active) and the cell number change was 15.8%.
In the same order, the values of `O=C(NCCc1c[nH]c2ccccc12)C(=O)NCC(c1ccco1)N1CCN(c2ccccc2)CC1` (stereo not given) are “inactive” and -12.5%.
Consider `Cc1ccc(S(=O)(=O)N2CCN(C3CCN(Cc4ccccc4)CC3)CC2)cc1`, for which the Potency entry was “inactive” and the cell number change stood at -12.2%.
In the case of `Cc1cc(C(=O)COC(=O)/C=C/c2cccc(F)c2)c(C)n1C`, the Potency result was “inactive” and the cell number change was 5.66%.
In the same order, the values of `Cc1cc(C)c(OCCCCN(C)Cc2ccccc2)c(C)c1` are 7.31 µM (active) and -22%.
Taken in the same sequence, the figures for `COC(=O)c1ccc(-n2c(C)nc(=O)c(-c3ccccc3)c2C)cc1` were “inactive” and 0.97%.
In the same order, the values of `COc1ccc2c(=O)c3ccccc3oc2c1` are “inactive” and -11.6%.
With `O=C(CC1C(=O)NCCN1Cc1ccccc1)NC1CCCCCC1` (stereo not given), the Potency entry is “inactive” and the cell number change stood at 13.2%.
For `Cc1ccc(NC(=O)CSc2ccccc2NC(=O)c2cccc(Cl)c2)cc1Cl`, the Potency entry is “inactive” and the cell number change is -1.09%.
In the case of `Nc1ccc(C(=O)Nc2cccc(NC(=O)c3ccc(N)cc3)c2)cc1`, the Potency result was “inactive” and the cell number change is -20.4%.
Taken in the same sequence, the figures for `O=S(=O)(CCc1nc2ccccc2s1)c1ccc(Cl)cc1` were “inactive” and 17.6%.
`Cc1onc(-c2ccccc2)c1C(=O)Nc1ccncc1`: the Potency result is “inactive” and the cell number change worked out at 12.5%.
For `Cc1ccc(-c2ccc(=O)n(CCC(=O)N3CCN(Cc4ccccc4)CC3)n2)cc1`, the Potency entry is “inactive”.
For `Cc1cc(C)cc(C(=O)Oc2cc(C)[nH]c(=O)c2[N+](=O)[O-])c1`, the Potency entry is “inactive” and the cell number change worked out at -7.31%.
In the same order, the values of `Cc1ccc(OCCn2cc(Br)c(=O)[nH]c2=O)cc1` are “inactive” and -2.4%.
In the same order, the values of `N#Cc1c(-c2ccccc2)cc(-c2ccc3c(c2)OCO3)[nH]c1=O` are 8.2 µM (active) and -26.7%.
Regarding `Cc1cc(C)c(O)c(NC(=S)NC(=O)Cc2ccccc2)c1`, the Potency entry was “inactive” and the cell number change was -14.2%.
Take `CCc1cc2c(COC(=O)c3cc(S(=O)(=O)N4CCOCC4)ccc3F)cc(=O)oc2cc1O`: the Potency was 18.4 µM (active) and the cell number change was -14.4%.
In the same order, the values of `CC(C)(C)N(Cc1ccccc1)C(=O)COC(=O)c1cccc([N+](=O)[O-])c1` are “inactive” and 17.2%.
Taken in the same sequence, the figures for `Cc1ccc(-c2nnc(Sc3nc4ccccc4o3)c3ccccc23)cc1` were “inactive” and -15.3%.
In the same order, the values of `CC1=NN(Cc2cc(C(C)(C)C)c(O)c(C(C)(C)C)c2)C(=O)C1` are 16.4 µM (active) and -27.5%.
Regarding `Cn1ccs/c1=N\S(=O)(=O)c1ccc(C(C)(C)C)cc1`, the Potency is 16.4 µM (active) and the cell number change was determined as -15.3%.
Taken in the same sequence, the figures for `O=C(NCc1cccc(C(F)(F)F)c1)C1CCCN(c2ncccn2)C1` (stereo not given) were “inactive” and 23.6%.
In the same order, the values of `CC(C)C(c1nnnn1C1CCCC1)N1CCCCC1` (stereo not given) are “inactive” and -26.8%.
For the molecule `Cc1cc(S(=O)(=O)NCc2ccccc2)ccc1OCC(=O)NCc1ccccn1`, the Potency is 5.17 µM (active) and the cell number change amounted to 6.72%.
In the same order, the values of `Cc1c(C(=O)N(CCC#N)c2ccccc2)sc2nc3n(c(=O)c12)CCCC3` are “inactive” and 7.46%.
Taken in the same sequence, the figures for `Cc1oc(C(=O)O)cc1COc1cccc2cccnc12` were 6.51 µM (active) and 7.93%.
Consider `O=C(Cc1ccccc1)NNC1CC(=O)N(c2ccccc2)C1=O` (stereo not given), for which the Potency result is “inactive” and the cell number change was determined as 0.451%.
In the case of `CC(C)(C)c1ccc(C(=O)OCC(=O)NC2CC2)cc1`, the Potency entry was “inactive”.
Turning to `CNC(=O)C(=O)Nc1cc2c3c(c1)CCC(=O)N3CCC2`, the Potency result is “inactive” and the cell number change was found to be -5.6%.
In the same order, the values of `CCOC(=O)c1c(C)nc(-c2ccccc2)nc1N` are “inactive” and 1.72%.
Taken in the same sequence, the figures for `CCOC(=O)c1c(-n2cccc2)sc2c1CCCC2=O` were “inactive” and -2.93%.
Consider `COc1cc(OC)cc(C(=O)NCC(=O)OCC(=O)c2cc(OC)ccc2OC)c1`, for which the Potency was 23.1 µM (active) and the cell number change was -7.21%.
On to `COc1ccc(N2CCN(C(=O)CCCn3c(=O)c4cccn4c4cccnc43)CC2)cc1`, for which the Potency entry is “inactive” and the cell number change is 22.2%.
In the same order, the values of `CCCNC(=O)CCCCn1c(=S)[nH]c2c([nH]c3ccc(OC)cc32)c1=O` are “inactive” and 24.9%.
Taken in the same sequence, the figures for `O=C(NC1CCCCC1)C1CCCN(S(=O)(=O)c2ccc(F)cc2)C1` (stereo not given) were “inactive” and 2.52%.
In the same order, the values of `O=C1CC2(CCN(C(=O)c3ccc(Br)cc3)CC2)Oc2ccccc21` are “inactive” and -15.2%.
As for `Cc1cccc2sc(NC(=O)C3CSC4(C)CCC(=O)N34)nc12` (stereo not given), the Potency result is “inactive” and the cell number change stood at 14.2%.
`CN(CC(=O)NCc1ccc(F)cc1)S(=O)(=O)c1ccc2c(c1)c(=O)n(C)c(=O)n2C`: the Potency result is “inactive”.
`O=S(=O)(Nc1ccc2cn[nH]c2c1)c1ccc(Cl)cc1`: the Potency result was “inactive”.
Consider `O=C1CN(S(=O)(=O)c2ccccc2)CCN1S(=O)(=O)c1ccccc1`, for which the Potency entry is “inactive” and the cell number change was -1.6%.
In the case of `COc1cc(C(=O)Nc2ccc(C)cn2)ccc1OCC(=O)N1CCOCC1`, the Potency is 20.6 µM (active) and the cell number change is 5.26%.
In the same order, the values of `COc1ccc(OC)c(NC(=O)CCN2C(=O)c3ccccc3C2=O)c1` are “inactive” and 23.6%.
As for `CCOc1cccc(CNCCO)c1OCc1ccc(Cl)cc1`, the Potency result was “inactive” and the cell number change was found to be -0.0822%.
In the same order, the values of `COc1ccc(C=O)cc1Cn1ccnc1C` are “inactive” and -21.5%.
On to `CCN1CCc2c(sc(NC(=O)c3ccc(S(=O)(=O)N(C)CC4CCCO4)cc3)c2C(N)=O)C1` (stereo not given), for which the Potency is 2.91 µM (active) and the cell number change is -26.3%.
As to `CCC(=O)Nc1ccc(NC(=O)c2ccccc2Cl)nc1`, the Potency result was “inactive” and the cell number change is 7.43%.
In the same order, the values of `COc1cccc(N2C(=NC(=O)CCc3ccccc3)SC3CS(=O)(=O)CC32)c1` (stereo not given) are “inactive” and -7.96%.
In the same order, the values of `CS(=O)(=O)N1CCC(C(=O)NCC2CCCO2)CC1` (stereo not given) are 2.31 µM (active) and -2.74%.
Taken in the same sequence, the figures for `CCN(CC)S(=O)(=O)c1ccc(N2CCCC2)c(NS(=O)(=O)c2ccc(OC)cc2)c1` were “inactive” and 10.1%.
Consider `CCOC(=O)C1=C(Nc2ccc(Br)cc2)CC(C)(O)C(C(=O)OCC)C1c1ccccc1` (stereo not given), for which the Potency entry was “inactive” and the cell number change came to 1.29%.
As for `C[n+]1ccccc1/C=C1\Sc2ccccc2N1CCO`, the Potency entry was “inactive” and the cell number change was determined as -1.06%.
